TRAIL sens C8 = viability loss with TRAIL in NB7+C8 cells, primary screen, TRAIL sensitizer project, cell-based, ATPlite luminescence; inhibition (viability loss, TRAIL sensitization), % at 10 µM; 1% of 360,000 active; AID 624354, 2012;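 active means compounds causing at least 50% loss of cell viability in the single-dose screen, relative to plate controls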
Platelet DG rel = inhibitors of platelet dense granule secretion, primary screen, cell-based, MLPCN, human platelets. human platelet-rich plasma, SFLLRN dense granule ATP release, luminescence. inhibition, %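 (compounds screened at 7.5 µM in platelet-rich plasma)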. 0.22% of 300,000 active. AID 1663, 2009;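 active means mean replicate score, as percent of positive control, at or above 50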
STAT3 inh-1 = IL-6 driven STAT3 reporter inhibitors, primary screen, U3A cells, luciferase, luminescence, MLSCN library | IL-6 STAT3-luciferase reporter; host cell line lacks STAT1 | inhibition, % at 5.5 µM | 0.89% of 190,000 active | AID 862, 2007;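 active means inhibition above the mean inhibition across all screened compounds plus 3 SD, cut at about 44% in these data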;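 further: 0% = DMSO only wells and 100% = 100 µM nifuroxazide control wells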
PPC-1+TRAIL kill = compounds killing PPC-1 cancer cells with TRAIL present, primary screen, TRAIL potentiator project, ATPLite luminescence, uHTS; cell killing (% activity), % at 4 µM or 5 µM; 0.41% of 220,000 active; PPC-1 cells + TRAIL, ATPLite viability luminescence;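 active means cell killing above 50% in the first pass at 4 µM, then a duplicate retest at 5 µM averaging 50% or more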;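 further: plate controls were cells with TRAIL plus DMSO for no effect and medium-only wells lacking cells for full effect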
STAT1 inh = STAT1 signaling inhibitors, primary screen, cell-based, HTS, luciferase reporter; NIH 3T3 STAT1-luciferase reporter, IFN-gamma, luminescence; inhibition, % at 5.5 µM; 0.35% of 200,000 active;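 active means inhibition above a set limit, the mean inhibition across all tested compounds plus 3 SD, cut at about 34% in these data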;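 further: 0% = IFN-gamma with DMSO and 100% = IFN-gamma with 300 µM nifuroxazide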
STAT3 inh-2 = STAT3 reporter inhibitors, retest of hits, confirmation, U3A cells, luciferase, luminescence; shares compounds with STAT3 inh-1; IL-6 STAT3 luciferase reporter; cell line lacks STAT1; inhibition, % at 5.7 µM; 45% of 1,200 active;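 active means inhibition above the hit cutoff computed for the primary STAT3 screen, cut at about 44% in these data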;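 further: 0% = IL-6 plus DMSO and 100% = IL-6 plus nifuroxazide control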
NFkB inh STAT3ct = NF-kB reporter inhibitors in human cells, confirmation, counter-screen for STAT3 inhibitor project, cell-based, HEK293T, luciferase, TNF-alpha stimulus | shares compounds with STAT3 inh-1 | TNF-alpha induced | inhibition, % at 5.7 µM | 36% of 1,200 active;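 active means inhibition above the mean of solvent-only control wells plus 3 SD, cutoff set per campaign, cut at about 13% in these data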;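 further: 0% = TNF-alpha with DMSO and 100% = TNF-alpha with MG high control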
STAT1 inh 2 = STAT1 reporter inhibitors, IFN-gamma induced, confirmation, counter-screen for STAT3 inhibitor project, cell-based, NIH 3T3, luciferase luminescence | shares compounds with STAT3 inh-1 | AID 1317, 2008 | inhibition, % at 5.7 µM | 27% of 1,200 active | NIH 3T3 STAT1-luciferase reporter;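 active means inhibition above the mean plus 3 SD of solvent-only control wells, limit set per screening run, cut at about 16% in these data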;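 further: 0% = DMSO with IFN-gamma and 100% = nifuroxazide control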
Starred values were filed as active, the others as inactive; ? = inconclusive; . = no result given. Sampled rows, rich in hits. Any-hit rate of the full collection: about 1.6%.

SMILES	TRAIL sens C8	Platelet DG rel	STAT3 inh-1	PPC-1+TRAIL kill	STAT1 inh	STAT3 inh-2	NFkB inh STAT3ct	STAT1 inh 2
COC(=O)c1ccc(-c2nc3cc(Cl)c(N)cc3s2)cc1	83*	26	87*	33	-48	69*	31*	-4
c1ccc2c(c1)-c1nc3ccccc3cc1C2N1CCCCC1 (centres undefined)	5	.	.	.	.	.	.	.
O=C(NCCCN1CCOCC1)c1cc(-c2ccc(Cl)c(Cl)c2)on1	5	-4	.	.	.	.	.	.
O=C(Nc1ccc(Br)cc1)c1ccc(CSC2=NCCS2)cc1	16	2	56*	16	-23	35	-11	-31
CCOC(=O)c1ccc2nc(NC(=O)c3cccs3)sc2c1	30	?	28	35	-44	.	.	.
COc1ccc(C(C)=O)cc1COC(=O)C1CCN(C(=O)c2ccc(Cl)cc2)CC1	-5	.	.	.	.	.	.	.
CCCCC(=O)N(C)c1c(C)nc2ccc(C(=O)N(CC)CCN(C)C)cn12	0	.	.	.	.	.	.	.
Cn1c(SCC(=O)Nc2ccc3c(c2)n(C)c(=O)n3C)nnc1-c1ccncc1	-14	3	.	.	.	.	.	.
COc1cccc(-c2cc(C(=O)Nc3cc(C)n(Cc4ccc(Cl)cc4)n3)no2)c1	-2	2	55*	8	-5	70*	20*	-3
O=c1cc(-c2ccc(Cl)cc2)[nH]c2ccccc12	.	-2	.	8	.	.	.	.
CN(C)c1ccc(-c2nnc(-c3cccs3)o2)cc1	46	3	55*	43	25	11	-28	-137
O=C(N/N=C/c1ccccc1)c1n[nH]c2c1CCCC2	28	3	56*	41	-5	15	-7	-86
O=C(Nc1ccccc1)c1nc[nH]c1C(=O)NCCCCNC(=O)c1[nH]cnc1C(=O)Nc1ccccc1	29	.	.	.	.	.	.	.
Cc1ccc(CN=C2Nc3ccccc3CS2)cc1	49	3	59*	34	-2	-4	-27	-100
CCOC(=O)c1c(SCCN2CCCCC2)n(-c2ccccc2)c(=S)n(-c2ccccc2)c1=O	48	.	.	.	.	.	.	.
Cc1nc(NCCc2ccc(S(N)(=O)=O)cc2)c2c(C)c(C)sc2n1	36	.	54*	6	21	48*	12	30*
Cn1c(=O)n(C)c2cc(/C=N/NC(=O)c3ccncc3)ccc21	.	6	7	-10	4	.	.	.
CCc1ccc(C(O)c2ncc(-c3cccc4ccccc34)[nH]2)cc1 (centres undefined)	6	.	.	.	.	.	.	.
C[n+]1c2n(c3ccccc31)N=C(c1ccccc1)CS2	26	-2	-28	18	30	.	.	.
CCc1nc(C)cn1S(=O)(=O)c1cc(C)c(OC)c(C)c1C	8	3	54*	9	21	45*	10	17*
O=C(Nc1nc2ccccc2[nH]1)c1cccc(Cl)c1	42	-6	.	.	.	.	.	.
Cc1sc2ncnc(NCC(C)(C)N3CCOCC3)c2c1C	21	1	47*	21	24	56*	16*	18*
Cc1cccc(C)c1NC(=O)C1(C)CCC(=O)N1C1CC1 (centres undefined)	-7	.	.	.	.	.	.	.
CCCCCn1c(=O)[nH]c2cc(C(=O)NC3CCN(Cc4ccccc4)CC3)ccc2c1=O	20	2	.	.	.	.	.	.
N/C(=N\OC(=O)COc1ccc(Br)cc1Cl)c1ccccn1	66*	3	57*	38	-28	-16	-46	-145
SMILES	TRAIL sens C8	Platelet DG rel	STAT3 inh-1	PPC-1+TRAIL kill	STAT1 inh	STAT3 inh-2	NFkB inh STAT3ct	STAT1 inh 2
Nc1ccc(C(=O)Nc2nc3ccccc3s2)cc1	50*	5	51*	59*	-28	2	-40	-173
CC(=O)NC(C)(c1ccccc1)c1nc(-c2csc3ccccc23)cs1 (centres undefined)	6	.	.	.	.	.	.	.
Cn1c(=O)n(C)c2cc([N+](=O)[O-])c(N3CCN(C(=O)c4ccccc4Cl)CC3)cc21	16	-35	63*	13	18	40	9	11
COC(=O)C[C@@H]1CC[C@@H](NS(=O)(=O)c2ccc(OC)cc2)[C@@H](CO)O1	-10	.	.	.	.	.	.	.
COC(=O)c1cccc(-c2ccc(/C=N/N3C(=O)C4C5C=CC(C6CC56)C4C3=O)o2)c1 (centres undefined)	-3	1	2	9	-7	.	.	.
Cc1ccc(S(=O)(=O)C(C#N)c2nc3ccccc3nc2N2CCN(C)CC2)cc1 (centres undefined)	-1	7	44*	10	-10	59*	19*	3
Nc1nc2c(Cl)ccc(Cl)c2s1	13	-3	46*	2	16	40	-7	-14
Cc1nc(C)c(C(=O)Nc2ccc(Oc3ccccc3)cc2)o1	20	3	55*	1	21	28	3	-2
c1ccc(N2CC3COc4ccccc4C3=N2)cc1 (centres undefined)	7	.	.	.	.	.	.	.
COc1cccc(NC(=O)COC(=O)c2ccc3c(c2)OCCO3)c1	0	.	.	.	.	.	.	.
O=C(Nc1ccc(N2CCN(C(=O)c3ccccc3)CC2)cc1)c1cc2ccccc2o1	52*	.	63*	-2	0	59*	14*	-5
Cc1cc(C(=O)Nc2nc3c(s2)CCCC3)cs1	58*	4	52*	-5	-37	21	-41	-137
CC(=O)N1CCc2cc(NC(=O)C3(C)CCN3Cc3ccc(C(C)C)cc3)ccc21 (centres undefined)	7	.	.	.	.	.	.	.
CCOC(=O)c1sc(NC(=O)Nc2ccccc2F)nc1C	77*	8	75*	54*	-18	61*	39*	-19
COc1ccc(OC)c(NC(=O)CSc2ncnc3c2cnn3-c2ccccc2Cl)c1	29	1	79*	24	31	81*	31*	26*
Cc1cc(C)c2nc(NC(=O)c3ccc(OCC4CCCO4)cc3)sc2c1 (centres undefined)	34	2	47*	12	-8	36	0	-11
O=C(C1CCN(S(=O)(=O)c2cccc3cccnc23)CC1)N1CCN(c2ccc(Cl)cc2)CC1	12	-15	47*	10	26	30	14*	24*
